Experimental data taken from PubChem BioAssay (EPA / NIEHS).
Inconclusive results are not listed. Activity calls are given as the source filed them. How the source made its calls, unless noted: active means hit-call score of the fitted dose curve at least 0.9, where 1 is the maximum; inactive means score below 0.9.

Key:
[1] = target: Paired box protein Pax-6 (Homo sapiens) (UniProt P26367); assay: ATG_Pax6_CIS: Attagene CIS-FACTORIAL HepG2 Assay for human Paired Box 6 (PAX6) (AID 2282956); conditions: HepG2 CIS-FACTORIAL PAX6 reporter transcription, RNA readout; actives raise or lower the signal
Sequence of Paired box protein Pax-6 (Homo sapiens) (P26367 whole entry, looked up): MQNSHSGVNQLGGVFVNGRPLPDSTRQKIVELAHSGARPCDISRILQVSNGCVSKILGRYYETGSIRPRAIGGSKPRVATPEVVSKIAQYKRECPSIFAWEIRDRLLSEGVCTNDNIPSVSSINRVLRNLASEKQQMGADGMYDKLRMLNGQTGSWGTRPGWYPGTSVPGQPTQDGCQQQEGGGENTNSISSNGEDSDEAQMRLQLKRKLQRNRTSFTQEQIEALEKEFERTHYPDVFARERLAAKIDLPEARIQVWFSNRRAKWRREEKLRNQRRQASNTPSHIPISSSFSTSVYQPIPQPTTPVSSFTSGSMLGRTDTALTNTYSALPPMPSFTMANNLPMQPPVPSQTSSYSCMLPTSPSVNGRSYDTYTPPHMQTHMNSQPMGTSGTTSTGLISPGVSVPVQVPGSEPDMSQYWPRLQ
Procedure, shortened: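 Read-out is reporter transcript level, measured by RT-PCR with fluorescent primer extension and capillary electrophoresis after 24 h dosing of transfected HepG2 cells. Activity in either direction fitted relative to DMSO control.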

[2] = ATG_PXRE_CIS: Attagene CIS-FACTORIAL HepG2 Assay for human Pregnane X Receptor Element (PXRE) (AID 2282957); conditions: HepG2 Attagene CIS-FACTORIAL PXRE reporter, mRNA; actives raise or lower the signal
Procedure, shortened: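 Using HepG2 transfected with multiple reporter transcription units, endogenous factor-driven transcription was scored as reporter mRNA after 24 h exposure.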

[3] = ATG_PPRE_CIS: Attagene CIS-FACTORIAL HepG2 Assay for human Peroxisome Proliferator-activated Response Element (PPRE) (AID 2282958); conditions: HepG2 PPRE cis-element reporter, Attagene transcription factor profiling; actives raise or lower the signal
Procedure, shortened: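 Endogenous PPRE-driven transcription is measured in HepG2 cells carrying transfected multi-reporter constructs. Reporter transcripts are quantified by RT-PCR, HpaI digestion and capillary electrophoresis 24 h after dosing. DMSO baseline, bidirectional fit.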

[4] = ATG_RORE_CIS: Attagene CIS-FACTORIAL HepG2 Assay for human RAR-related Orphan Receptor Element (RORE) (AID 2282959); conditions: HepG2 Attagene cis-factorial RORE reporter, mRNA; actives raise or lower the signal
Procedure, shortened: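 RORE reporter transcripts reflecting endogenous factor activity were read after 24 h compound exposure of transfected HepG2 cells, using reverse transcription, PCR, fluorescent labelling and capillary electrophoresis sizing. Gain or loss fitted against DMSO.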

[5] = ATG_Sox_CIS: Attagene CIS-FACTORIAL HepG2 Assay for human SRY-box transcription factor (SOX) (AID 2282960); conditions: HepG2 Attagene cis-factorial SOX reporter, mRNA; actives raise or lower the signal
Procedure, shortened: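 Reporter transcripts, measured by RT-PCR and capillary electrophoresis of labelled fragments, report endogenous SOX transcription factor activity. Transiently transfected human HepG2 cells receive chemical for 24 h; changes in either direction are fitted relative to DMSO.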

[6] = ATG_SREBP_CIS: Attagene CIS-FACTORIAL HepG2 Assay for human Sterol Regulatory Element Binding (SREBP) (AID 2282962); conditions: HepG2 Attagene cis-factorial SREBP reporter, mRNA; actives raise or lower the signal
Procedure, shortened: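 Endogenous SREBP activity read as cis-element-driven reporter transcript in transiently transfected HepG2, 24 h post-dosing; quantified via RT-PCR plus capillary electrophoresis of fluorescent fragments. Gain or loss of signal fitted relative to DMSO baseline.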

[7] = target: Signal transducer and activator of transcription 3 (Homo sapiens) (UniProt P40763); assay: ATG_STAT3_CIS: Attagene CIS-FACTORIAL HepG2 Assay for human Signal Transducer and Activator of Transcription 3 (STAT3) (AID 2282963); conditions: HepG2, Attagene cis-factorial STAT3 reporter transcription; actives raise or lower the signal
Sequence of Signal transducer and activator of transcription 3 (Homo sapiens) (P40763 whole entry, looked up): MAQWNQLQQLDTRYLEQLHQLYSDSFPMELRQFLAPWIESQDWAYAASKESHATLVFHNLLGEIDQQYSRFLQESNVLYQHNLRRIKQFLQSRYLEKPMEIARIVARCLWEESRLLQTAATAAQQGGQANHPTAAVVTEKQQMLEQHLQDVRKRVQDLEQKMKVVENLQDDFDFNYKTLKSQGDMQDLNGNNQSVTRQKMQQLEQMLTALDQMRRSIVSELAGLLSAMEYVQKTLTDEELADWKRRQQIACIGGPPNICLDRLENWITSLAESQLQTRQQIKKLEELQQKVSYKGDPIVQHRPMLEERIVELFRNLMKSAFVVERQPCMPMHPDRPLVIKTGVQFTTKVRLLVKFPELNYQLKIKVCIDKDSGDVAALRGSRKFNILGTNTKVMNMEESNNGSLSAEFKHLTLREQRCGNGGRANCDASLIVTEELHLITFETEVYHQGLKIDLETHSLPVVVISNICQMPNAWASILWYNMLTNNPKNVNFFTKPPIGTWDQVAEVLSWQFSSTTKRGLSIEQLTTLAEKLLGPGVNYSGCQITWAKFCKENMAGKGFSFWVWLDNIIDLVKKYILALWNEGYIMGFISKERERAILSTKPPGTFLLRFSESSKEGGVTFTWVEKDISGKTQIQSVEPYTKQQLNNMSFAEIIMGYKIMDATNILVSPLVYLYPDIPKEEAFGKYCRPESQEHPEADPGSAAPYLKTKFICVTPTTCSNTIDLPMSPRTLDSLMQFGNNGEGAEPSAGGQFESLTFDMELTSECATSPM
Procedure, shortened: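 Cis-factorial format: endogenous transcription factors in HepG2 drive transfected reporter units. After 24 h treatment, reporter RNA was reverse-transcribed, amplified, FAM-labelled and HpaI-digested before CE analysis; activity scored in both directions against DMSO.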

[8] = ATG_TA_CIS: Attagene CIS-FACTORIAL HepG2 Assay for human TA Basal Promoter (AID 2282964); conditions: HepG2 Attagene CIS-factorial TA basal promoter reporter; actives raise or lower the signal
Procedure, shortened: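 Transient MRTU transfection of HepG2 preceded 24 h compound exposure. Reporter mRNA levels were then read by RT-PCR with capillary electrophoresis, and this background-control endpoint was fitted bidirectionally to DMSO.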

[9] = ATG_TCF_b_cat_CIS: Attagene CIS-FACTORIAL HepG2 Assay for human T-Cell-Factor with beta-catenin (TCF/b-cat) (AID 2282965); conditions: HepG2 TCF/beta-catenin cis-reporter transcription, actives raise or lower the signal
Procedure, shortened: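 Endogenous transcription factor activity is captured through cis-promoter reporter constructs transiently introduced into human HepG2 liver cells. Induced reporter mRNA is measured after 24 h and fitted bidirectionally relative to DMSO.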

[10] = ATG_TAL_CIS: Attagene CIS-FACTORIAL HepG2 Assay for human TAL Basal Promoter (AID 2282966); conditions: HepG2 Attagene cis-factorial TAL promoter reporter; actives raise or lower the signal;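 further: background control endpoint measuring basal TAL promoter reporter mRNA not a specific factor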
Procedure, shortened: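 After 24 hours of chemical exposure, transfected HepG2 cells yielded RNA that was converted to 6-FAM-labelled, HpaI-digested reporter fragments for capillary electrophoresis. Values derive from bidirectional fitting against DMSO controls.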

[11] = ATG_TGFb_CIS: Attagene CIS-FACTORIAL HepG2 Assay for human Transforming Growth Factor (TGF) (AID 2282967); conditions: HepG2 Attagene CIS TGFb reporter, mRNA transcription; actives raise or lower the signal
Procedure, shortened: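 After a 24-hour incubation with compound, transfected HepG2 cells were lysed for RNA; reporter cDNA was amplified, fluorescently end-labeled and separated by CE. DMSO served as baseline for bidirectional fits.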

[12] = ATG_VDRE_CIS: Attagene CIS-FACTORIAL HepG2 Assay for human Vitamin D Receptor Element (VDRE) (AID 2282968); conditions: HepG2 VDRE cis-reporter transcription, actives raise or lower the signal
Procedure, shortened: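 Measures endogenous factor activity through cis-element-driven reporter transcripts in transiently transfected HepG2. Cells are treated 24 h; reporter mRNA is quantified by RT-PCR and capillary electrophoresis; fitting is bidirectional.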

[13] = target: X-box-binding protein 1 (Homo sapiens) (UniProt P17861); assay: ATG_Xbp1_CIS: Attagene CIS-FACTORIAL HepG2 Assay for human X-box Binding Protein 1 (XBP1) (AID 2282972); conditions: HepG2 XBP1 cis-element reporter, Attagene multiplex; actives raise or lower the signal
Sequence of X-box-binding protein 1 (Homo sapiens) (P17861 whole entry, looked up): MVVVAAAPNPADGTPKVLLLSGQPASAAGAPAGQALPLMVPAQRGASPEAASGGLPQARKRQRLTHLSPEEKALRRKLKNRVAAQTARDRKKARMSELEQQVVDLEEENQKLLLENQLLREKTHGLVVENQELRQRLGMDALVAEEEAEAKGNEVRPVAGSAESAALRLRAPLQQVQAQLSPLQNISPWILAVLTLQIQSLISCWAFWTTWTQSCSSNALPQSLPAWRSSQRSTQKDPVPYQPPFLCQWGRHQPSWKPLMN
Procedure, shortened: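 Reporter transcripts were quantified by RT-PCR with fluorescent primer extension and capillary electrophoresis after 24 h chemical exposure. Cells: transiently transfected HepG2 carrying cis-regulated reporter constructs; data fitted bidirectionally relative to DMSO.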

[14] = ATG_M_19_TRANS: Attagene TRANS-FACTORIAL HepG2 Assay for M19 Transcription Factor (Internal Marker) (AID 2282974; active means hit-call score of the fitted dose curve at least 0.9, where 1 is the maximum); conditions: HepG2 Attagene TRANS-FACTORIAL M19 internal marker reporter
Procedure, shortened: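 Background-control readout: after 24 h chemical exposure of transfected HepG2 carrying GAL4-driven reporter units, RNA was reverse-transcribed, amplified, fluorescently labeled and sized by capillary electrophoresis; gain-of-signal fit against DMSO.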

[15] = target: Estrogen-related receptor gamma (Homo sapiens) (UniProt P62508); assay: ATG_ERRg_TRANS: Attagene TRANS-FACTORIAL HepG2 Assay for human Estrogen-Related Receptor gamma (ERRg) (AID 2282977; active means hit-call score of the fitted dose curve at least 0.9, where 1 is the maximum;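 further: hits increase reporter signal over DMSO so potencies reflect activators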); conditions: HepG2 Attagene TRANS reporter, ERRg transactivation
Sequence of Estrogen-related receptor gamma (Homo sapiens) (P62508 whole entry, looked up, the tested form may be a part): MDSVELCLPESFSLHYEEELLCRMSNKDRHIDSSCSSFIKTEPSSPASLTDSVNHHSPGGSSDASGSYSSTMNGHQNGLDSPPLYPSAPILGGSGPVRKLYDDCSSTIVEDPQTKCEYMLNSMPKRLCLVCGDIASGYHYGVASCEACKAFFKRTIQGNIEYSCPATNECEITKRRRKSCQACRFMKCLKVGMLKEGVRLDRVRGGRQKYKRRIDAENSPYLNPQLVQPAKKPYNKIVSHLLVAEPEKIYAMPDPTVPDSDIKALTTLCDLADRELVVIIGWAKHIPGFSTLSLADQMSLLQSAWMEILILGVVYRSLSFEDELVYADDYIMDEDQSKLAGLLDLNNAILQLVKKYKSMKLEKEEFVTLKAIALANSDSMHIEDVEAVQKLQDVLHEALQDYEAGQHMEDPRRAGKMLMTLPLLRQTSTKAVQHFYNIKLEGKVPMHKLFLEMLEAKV
Procedure, shortened: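 Exogenous NR-Gal4 chimera activity was assessed in HepG2 cells bearing transfected GAL4-UAS reporters. After 24 h dosing, total RNA underwent RT-PCR, fluorescent primer extension and HpaI digestion before capillary electrophoresis, with gain of signal scored against DMSO.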

[16] = target: Transcription factor Sp1 (Homo sapiens) (UniProt P08047); assay: ATG_Sp1_CIS: Attagene CIS-FACTORIAL HepG2 Assay for human Specificity Protein 1 (Sp1) (AID 2282961); conditions: HepG2 Sp1 cis-reporter transcription, actives raise or lower the signal
Sequence of Transcription factor Sp1 (Homo sapiens) (P08047 whole entry, looked up): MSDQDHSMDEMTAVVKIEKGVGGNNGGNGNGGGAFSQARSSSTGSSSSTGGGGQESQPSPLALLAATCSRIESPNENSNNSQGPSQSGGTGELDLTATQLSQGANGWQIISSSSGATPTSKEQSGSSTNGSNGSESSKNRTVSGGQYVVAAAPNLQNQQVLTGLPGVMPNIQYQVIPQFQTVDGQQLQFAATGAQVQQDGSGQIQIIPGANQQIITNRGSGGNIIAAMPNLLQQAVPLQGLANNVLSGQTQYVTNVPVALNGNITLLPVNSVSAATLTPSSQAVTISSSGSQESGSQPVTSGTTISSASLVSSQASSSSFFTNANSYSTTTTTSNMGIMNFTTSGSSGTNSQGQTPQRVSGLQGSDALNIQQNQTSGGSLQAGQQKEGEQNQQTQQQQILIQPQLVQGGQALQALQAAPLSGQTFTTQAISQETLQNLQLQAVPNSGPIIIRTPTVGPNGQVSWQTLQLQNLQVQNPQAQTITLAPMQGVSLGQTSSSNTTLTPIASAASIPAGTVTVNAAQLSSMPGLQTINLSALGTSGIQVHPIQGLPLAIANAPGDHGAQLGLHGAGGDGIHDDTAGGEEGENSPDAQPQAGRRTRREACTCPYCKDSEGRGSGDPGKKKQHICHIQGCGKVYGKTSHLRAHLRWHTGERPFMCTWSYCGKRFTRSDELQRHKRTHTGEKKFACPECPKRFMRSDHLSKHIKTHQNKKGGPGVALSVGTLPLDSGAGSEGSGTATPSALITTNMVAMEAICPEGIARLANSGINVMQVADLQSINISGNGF
Procedure, shortened: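 Read-out is reporter transcript level, measured by RT-PCR and fluorescent capillary electrophoresis after 24 h chemical treatment. System: transiently transfected HepG2 cells reporting endogenous transcription factor activity; gain or loss fitted against DMSO baseline.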

[17] = target: Estrogen receptor (Homo sapiens) (UniProt P03372); assay: ATG_ERa_TRANS: Attagene TRANS-FACTORIAL HepG2 Assay for human Estrogen Receptor alpha (ERa) (AID 2282970; active means hit-call score of the fitted dose curve at least 0.9, where 1 is the maximum); conditions: HepG2 Attagene TRANS ERa GAL4 reporter, mRNA
Sequence of Estrogen receptor (Homo sapiens) (P03372 whole entry, looked up, the tested form may be a part): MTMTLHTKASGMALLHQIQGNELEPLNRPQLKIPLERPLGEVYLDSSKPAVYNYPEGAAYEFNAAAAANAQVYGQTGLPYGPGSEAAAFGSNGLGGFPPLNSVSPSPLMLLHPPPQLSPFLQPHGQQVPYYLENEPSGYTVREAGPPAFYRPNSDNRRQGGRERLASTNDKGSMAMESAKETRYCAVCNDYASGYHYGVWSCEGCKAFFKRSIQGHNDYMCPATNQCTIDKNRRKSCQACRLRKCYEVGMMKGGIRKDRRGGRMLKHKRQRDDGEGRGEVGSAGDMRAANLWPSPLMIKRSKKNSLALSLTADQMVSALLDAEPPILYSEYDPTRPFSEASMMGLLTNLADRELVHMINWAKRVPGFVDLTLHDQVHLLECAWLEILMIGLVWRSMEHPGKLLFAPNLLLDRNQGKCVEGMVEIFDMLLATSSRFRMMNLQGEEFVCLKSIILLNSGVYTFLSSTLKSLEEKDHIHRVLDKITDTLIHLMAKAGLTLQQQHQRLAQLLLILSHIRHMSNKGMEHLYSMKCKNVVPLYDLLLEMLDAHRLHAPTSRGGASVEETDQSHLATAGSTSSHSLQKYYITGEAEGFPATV
Procedure, shortened: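 Liver-derived HepG2 cells expressing chimeric nuclear receptor-Gal4 proteins from transient transfection were exposed for 24 hours. Gain of reporter mRNA signal versus DMSO, read by capillary electrophoresis of FAM-labelled PCR products, was recorded.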

[18] = ATG_GAL4_TRANS: Attagene TRANS-FACTORIAL HepG2 Assay for GAL4 (Internal Marker) (AID 2282976; active means hit-call score of the fitted dose curve at least 0.9, where 1 is the maximum); conditions: HepG2 Attagene TRANS GAL4 internal marker reporter
Procedure, shortened: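 First, HepG2 cells were transfected with reporter units under GAL4-UAS control. Next, they were treated with chemical for 24 h. Finally, RNA was reverse-transcribed, PCR-amplified, FAM-labelled and resolved by capillary electrophoresis, with induction scored against DMSO.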

[19] = target: Nuclear receptor subfamily 1 group I member 3 (Homo sapiens) (UniProt Q14994); assay: ATG_CAR_TRANS: Attagene TRANS-FACTORIAL HepG2 Assay for human Constitutive Androstane Receptor (CAR) (AID 2282969; active means hit-call score of the fitted dose curve at least 0.9, where 1 is the maximum;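 further: activators raise reporter mRNA above DMSO so AC50 marks induction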); conditions: HepG2 Attagene TRANS-FACTORIAL CAR reporter
Sequence of Nuclear receptor subfamily 1 group I member 3 (Homo sapiens) (Q14994 whole entry, looked up, the tested form may be a part): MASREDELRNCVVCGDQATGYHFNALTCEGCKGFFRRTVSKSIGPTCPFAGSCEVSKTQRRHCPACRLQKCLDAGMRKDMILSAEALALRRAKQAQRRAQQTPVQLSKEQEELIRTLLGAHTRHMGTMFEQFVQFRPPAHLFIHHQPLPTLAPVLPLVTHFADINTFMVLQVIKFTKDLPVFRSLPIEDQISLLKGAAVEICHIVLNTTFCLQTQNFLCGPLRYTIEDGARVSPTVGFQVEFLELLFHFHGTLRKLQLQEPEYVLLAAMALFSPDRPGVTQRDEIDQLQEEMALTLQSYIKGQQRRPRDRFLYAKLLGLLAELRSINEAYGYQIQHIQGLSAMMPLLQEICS
Procedure, shortened: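 Signal is reporter mRNA induction relative to DMSO, measured 24 h after dosing by RT-PCR with fluorescent primer extension and capillary electrophoresis. Human HepG2 liver cells carried transiently transfected chimeric NR-Gal4/GAL4-UAS reporter constructs.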

[20] = target: Steroid hormone receptor ERR1 (Homo sapiens) (UniProt P11474); assay: ATG_ERRa_TRANS: Attagene TRANS-FACTORIAL HepG2 Assay for human Estrogen-Related Receptor alpha (ERRa) (AID 2282971; active means hit-call score of the fitted dose curve at least 0.9, where 1 is the maximum); conditions: HepG2 Attagene TRANS reporter, ERRa transactivation
Sequence of Steroid hormone receptor ERR1 (Homo sapiens) (P11474 whole entry, looked up, the tested form may be a part): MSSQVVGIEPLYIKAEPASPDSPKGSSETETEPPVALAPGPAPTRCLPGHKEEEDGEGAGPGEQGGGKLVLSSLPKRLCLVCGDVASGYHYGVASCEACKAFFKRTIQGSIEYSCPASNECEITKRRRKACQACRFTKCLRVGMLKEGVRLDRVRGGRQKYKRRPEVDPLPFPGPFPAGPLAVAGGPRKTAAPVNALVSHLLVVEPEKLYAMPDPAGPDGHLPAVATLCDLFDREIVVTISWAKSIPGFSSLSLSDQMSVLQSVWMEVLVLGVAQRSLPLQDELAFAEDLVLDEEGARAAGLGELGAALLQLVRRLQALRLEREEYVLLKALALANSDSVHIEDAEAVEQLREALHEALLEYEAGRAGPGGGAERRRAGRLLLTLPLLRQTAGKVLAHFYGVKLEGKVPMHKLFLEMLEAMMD
Procedure, shortened: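 Reporter transcript induction was quantified by RT-PCR and capillary electrophoresis of FAM-labelled, HpaI-cut products after 24 h treatment of HepG2 cells carrying transiently transfected GAL4-UAS reporter units and an exogenous ERRa-Gal4 fusion; activity scored as increase over DMSO.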

## CC1(C)S[C@@H]2[C@H](NC(=O)COc3ccccc3)C(=O)N2[C@H]1C(=O)O
[1]
  outcome: inactive
[2]
  AC50: 4.35 µM (active)
[3]
  outcome: inactive
[4]
  outcome: inactive
[5]
  outcome: inactive
[6]
  outcome: inactive
[7]
  outcome: inactive
[8]
  outcome: inactive
[9]
  outcome: inactive
[10]
  outcome: inactive
[11]
  outcome: inactive
[12]
  outcome: inactive
[13]
  outcome: inactive
[14]
  outcome: inactive
[15]
  outcome: inactive

## Nc1ccc(-c2ccc(F)cc2)cc1
[1]
  outcome: inactive
[2]
  AC50: 27.4 µM (active)
[3]
  outcome: inactive
[4]
  outcome: inactive
[5]
  outcome: inactive
[16]
  outcome: inactive
[6]
  outcome: inactive
[7]
  outcome: inactive
[9]
  outcome: inactive
[10]
  outcome: inactive
[11]
  outcome: inactive
[12]
  outcome: inactive
[17]
  AC50: 26.9 µM (active)
[13]
  outcome: inactive
[14]
  outcome: inactive
[15]
  outcome: inactive

## NNC(=O)c1cccc(C(=O)NN)c1
[1]
  outcome: inactive
[2]
  outcome: inactive
[3]
  outcome: inactive
[4]
  outcome: inactive
[5]
  outcome: inactive
[16]
  outcome: inactive
[6]
  outcome: inactive
[8]
  outcome: inactive
[9]
  outcome: inactive
[10]
  outcome: inactive
[11]
  outcome: inactive
[12]
  outcome: inactive
[13]
  outcome: inactive

## C=COCCCC
[1]
  outcome: inactive
[2]
  outcome: inactive
[3]
  outcome: inactive
[4]
  outcome: inactive
[5]
  outcome: inactive
[16]
  outcome: inactive
[6]
  outcome: inactive
[8]
  outcome: inactive
[9]
  outcome: inactive
[10]
  outcome: inactive
[11]
  outcome: inactive
[12]
  outcome: inactive
[13]
  outcome: inactive
[14]
  outcome: inactive

## Clc1nc2ccccc2s1
[1]
  outcome: inactive
[2]
  outcome: inactive
[3]
  outcome: inactive
[4]
  outcome: inactive
[5]
  outcome: inactive
[16]
  outcome: inactive
[6]
  outcome: inactive
[8]
  outcome: inactive
[9]
  outcome: inactive
[10]
  outcome: inactive
[11]
  outcome: inactive
[12]
  outcome: inactive
[13]
  outcome: inactive
[18]
  outcome: inactive

## CCCCCCCCCCCCCCCCCC#N
[1]
  outcome: inactive
[2]
  outcome: inactive
[3]
  outcome: inactive
[4]
  outcome: inactive
[5]
  outcome: inactive
[16]
  outcome: inactive
[6]
  outcome: inactive
[7]
  outcome: inactive
[9]
  outcome: inactive
[10]
  outcome: inactive
[11]
  outcome: inactive
[19]
  outcome: inactive
[17]
  outcome: inactive
[13]
  outcome: inactive
[18]
  outcome: inactive

## COC(=O)c1ccccc1OC
[1]
  outcome: inactive
[2]
  outcome: inactive
[3]
  outcome: inactive
[4]
  outcome: inactive
[5]
  outcome: inactive
[6]
  outcome: inactive
[7]
  outcome: inactive
[8]
  outcome: inactive
[9]
  outcome: inactive
[10]
  outcome: inactive
[11]
  outcome: inactive
[20]
  outcome: inactive
[13]
  outcome: inactive
